# Experimental data from PubChem BioAssay (Tox21).
# Inconclusive results are not listed. A number with no mark means an inactive call. Calls of active or inactive are those of the source. Calls follow the shape of the dose curve; as a rule, active = well fitted cell-killing curve with a large enough effect in the repeat runs; inconclusive = weak or mixed curves, or effect the other way; inactive = flat fitted curve, though single readings scatter.
# Assay: qHTS assay to identify small molecule antagonists of the estrogen receptor alpha (ER-alpha) signaling pathway using the BG1 cell line in the presence of 0.1 nM 17-beta-estradiol - cell viability counter screen (AID 1259241); also: nearly all actives have a fitted effect of over 40% in size
# Details: VM7Luc4E2 (BG1) viability, CellTiter-Fluor protease, 22 h, 0.1 nM estradiol agonist added; series mostly up to 92.4 µM; activity change, negative = cytotoxicity: at the top concentration
# Excerpt: National Center for Advancing Translational Sciences [NCATS]
# NIH Chemical Genomics Center [NCGC]
# U.S. Environmental Protection Agency [EPA]
# National Institutes of Environmental Health Sciences [NIEHS]
# National Toxicology Program [NTP]
# U.S. Food and Drug Administration [FDA]
# Estrogen receptor (ER), a member of the nuclear hormone receptor plays an important role in development, metabolic homeostasis and reproduction. Two subtypes of ER, ER-alpha and ER-beta, have similar expression patterns with some uniqueness in both types. Endocrine disrupting chemicals (EDCs) and their interactions with steroid hormone receptors like ER causes disruption of normal endocrine function. Therefore, it is important to understand the effect of environmental chemicals in ER signaling pathway. For identifying ER antagonists, VM7Luc4E2 cell line was used to screen against Tox21 compound libraries.
# VM7Luc4E2 cell line (provided by Denison MS, University of California) endogenously express full-length ER-alpha and is stably transfected with a plasmid containing four estrogen responsive elements (ERE) upstream of a luciferase reporter gene. The current screening for identification of ER-alpha inhibitors against Tox21 compound libraries used lower concentration (0.1 nM) of 17beta-Estradiol as a stimulator. The cytotoxicity of the Tox21 compound libraries against VM7Luc4E2 cell line was tested by measuring live-cell protease activity using CellTiter-Fluor assay in the same wells.
# Tox21 Assay Protocol Summary:
# VM7Luc4E2 cells were cultured in phenol red free assay medium containing 10% charcoal stripped FBS for 5 days prior to the assay. The cells were dispensed at 4,000 cells/well in 4 uL of assay medium into white wall/solid-bottom 1536-well plates (Corning Life Sciences, Corning, NY) using a Multidrop Combi (ThermoFisher Scientific, Waltham, MA) dispenser. After the assay plates were incubated at 37C and 5% CO2 for 24 hr, 23 nL of compounds dissolved in DMSO, positive controls or DMSO only was transferred to the assay plates by a Pintool station (Kalypsys, San Diego, CA). The transfer of compounds was followed by the addition of 1 uL of 0.1 nM (final concentration) agonist (17beta-Estradiol)/assay medium using a Flying Reagent Dispenser (FRD, Aurora Discovery, San Diego, CA). The plates were incubated at 37C and 5% CO2 for 22 hr. For cytotoxicity assay, 1 uL of CellTiter-Fluor reagent (Promega Corporation, Madison, WI) was added to each well using the FRD and after 30 min incubation at 37C and 5% CO2, The fluorescence intensity was measured using ViewLux plate reader (PerkinElmer, Shelton, CT).
# % is scaled to controls: 0 for no effect and ±100 for the full control effect; potency is read from the fitted curve at half-maximal effect.
Structure (SMILES),"activity change, negative = cytotoxicity",Potency
O=C(O)C1(C(=O)O)CCC1.[NH2-].[NH2-].[Pt+2],-18.2% [at 42.5 µM],
CCCCc1nc2cccnc2n1Cc1ccc(-c2ccccc2-c2nnn[nH]2)cc1,-15.2%,
C/C(=C(\CCOP(=O)(O)O)SC(=O)c1ccccc1)N(C=O)Cc1cnc(C)nc1N,-4.04% [at 8.39 µM],
Cc1oc2c(NC(=O)c3c(Cl)cccc3Cl)cccc2c1C(C)(C)O,-5.64%,
CC(C)OC(=O)C(C)N(C(=O)c1ccccc1)c1ccc(F)c(Cl)c1 (stereo not given),-11.4%,
CCC(Cl)CCC(Cl)C(Cl)CC(Cl)C(Cl)C(Cl)CCl (stereo not given),-5.35%,
NCC(=O)O,-1.87% [at 19 µM],
CCOC(=O)COC(=O)c1cc(Oc2ccc(C(F)(F)F)cc2Cl)ccc1[N+](=O)[O-],-13%,
NCC(=O)CCC(=O)O,-5.46% [at 42.5 µM],
Clc1ccc(Cn2c(CN3CCCC3)nc3ccccc32)cc1,-0.874% [at 42.5 µM],
CC(C)C[C@H]1C(=O)N2CCC[C@H]2[C@]2(O)O[C@](NC(=O)[C@@H]3C=C4c5cccc6[nH]c(Br)c(c56)C[C@H]4N(C)C3)(C(C)C)C(=O)N12,-1.18% [at 42.5 µM],
O=C(Nc1ccccc1)c1ccccc1O,-4.46%,
CN1CCN(C(c2ccccc2)c2ccccc2)CC1,3.3% [at 42.5 µM],
CN1CCC(=C2c3ccccc3Sc3ccccc32)CC1,-5.61% [at 42.5 µM],
Cn1c(=O)cc(Oc2ccc(F)cc2F)c2cnc(NCC(C)(C)O)nc21,-9.11%,
O=[N+]([O-])c1ccc2[nH]ncc2c1,4.77%,
O=C1CCCCCCCCCCCC(=O)OCCO1,1.23%,
C=CC(=O)OCCOCCOC(=O)C=C,,61.4 µM (active)
COCC(C)OC(C)=O (stereo not given),0.473%,
CCn1cc(C(=O)O)c(=O)c2cnc(N3CCNCC3)nc21,-4.35% [at 42.5 µM],

Structure (SMILES),"activity change, negative = cytotoxicity",Potency
CCOc1ccc(N)c([N+](=O)[O-])c1,-21.5%,
C=C(C)C(=O)OCC,15.6%,
CCOc1ccc(N=Nc2ccc(/C=C/c3ccc(N=Nc4ccc(OCC)cc4)cc3S(=O)(=O)O)c(S(=O)(=O)O)c2)cc1,,24 µM (active)
CCNc1cc(O)ccc1C,-4.24%,
CC1(c2ccccc2)OC(C(=O)O)=CC1=O (stereo not given),-9.94% [at 42.5 µM],
O=C(O)c1ccc(-n2nc(-c3ccccc3O)nc2-c2ccccc2O)cc1,2.22% [at 42.5 µM],
Cc1ccc(C(=O)Oc2ccc(C(O)CNC(C)(C)C)cc2OC(=O)c2ccc(C)cc2)cc1 (stereo not given),-9.43% [at 42.5 µM],
c1ccc(CNCCNCc2ccccc2)cc1,-11.1% [at 42.5 µM],
O=C(O)c1ccc(S(=O)(=O)O)cc1C(=O)O,4.28%,
O=C(OCCCCCCOC(=O)c1ccccc1)c1ccccc1,-1.39%,
Brc1c2ccccc2cc2ccccc12,-0.268%,
COc1cc2nc(N3CCN(C(=O)C4COc5ccccc5O4)CC3)nc(N)c2cc1OC (stereo not given),-13.1% [at 42.5 µM],
OC(CN1CCC(Cc2ccc(F)cc2)CC1)c1ccc(Cl)cc1 (stereo not given),-10.1% [at 42.5 µM],
c1ccc(C(O[C@H]2CCCN(CCc3ccc4c(c3)OCO4)C2)c2ccccc2)cc1,-4.14% [at 42.5 µM],
C/C=C/C=C/CO,-2.7%,
O=C1c2ccccc2S(=O)(=O)N1CCCCN1CCN(c2ncccn2)CC1,-7.62% [at 42.5 µM],
Cc1ncc(CO)c(C=O)c1O,0.0004% [at 42.5 µM],
CCN(CC)CCOC(=O)C(Cc1cccc2ccccc12)CC1CCCO1 (stereo not given),-20.5% [at 42.5 µM],
Cc1ccccc1S(=O)(=O)O,0.551%,
NCc1ccccc1Sc1ccccc1CO,-8.95% [at 42.5 µM],
